Results filed as inconclusive are left out. Unmarked numbers belong to inactive results. Calls of active or inactive are those of the source. Calls come from the whole dose curve; as a rule, active = well fitted inhibition curve with a large enough effect; inconclusive = small, poorly fitted or top-dose-only effect; inactive = no such curve, though single readings can be large or run the other way.
Assay: Primary qHTS for small molecule stabilizers of the endoplasmic reticulum resident proteome: Secreted ER Calcium Modulated Protein (SERCaMP) assay (AID 1508630)
Details: SH-SY5Y GLuc-SERCaMP (Gaussia luciferase released on ER calcium loss) secretion, thapsigargin, luminescence; series mostly up to 38.4 µM; activity change, negative = inhibition: at the top concentration
Excerpt: Assay Provider: Brandon K. Harvey Ph.D.
National Institute on Drug Abuse, National Institutes of Health, Baltimore, MD
Endoplasmic reticulum (ER) dysregulation is associated with human pathologies including neurodegenerative, cardiovascular, muscular, and diabetic conditions. Maintenance of ER calcium is critical for functions of the ER and its depletion can lead to loss of ER resident proteins, in a process termed exodosis. Therapeutic compounds capable of attenuating the redistribution of ER proteins under pathological conditions may slow or stop disease progression. To identify such compounds, we performed a quantitative high-throughput screen (qHTS) using the SERCaMP assay, which monitors secretion of ER resident proteins triggered by calcium depletion.
SERCaMP was initially developed as a reporter of ER calcium homeostasis using a Gaussia luciferase with a modified signal peptide and carboxy-terminus (GLuc-SERCaMP), modifications that confer secretion of the reporter in response to ER calcium depletion (Henderson et al., 2014). The assay was used to screen 9,501 compounds, including a collection of drugs approved by the FDA (US), EMA (EU), NHI (Japan), and HC (Canada) regulatory agencies (Huang et al., 2011). Since the SERCaMP reporter reflects the exodosis phenomenon (Trychta et al., 2018a), compounds identified in the screen have the potential to prevent exodosis by different mechanisms such as stabilizing ER calcium or augmenting ERS retrieval.
1. Henderson, M.J., Wires, E.S., Trychta, K.A., Richie, C.T., and Harvey, B.K. (2014). SERCaMP: a carboxy-terminal protein modification that enables monitoring of ER calcium homeostasis. Mol Biol Cell 25, 2828-2839.
2. Huang, R., Southall, N., Wang, Y., Yasgar, A., Shinn, P., Jadhav, A., Nguyen, D.T., and Austin, C.P. (2011). The NCGC pharmaceutical collection: a comprehensive resource of clinically approved drugs enabling repurposing and chemical genomics. Sci Transl Med 3, 80ps16.
3. Trychta, K.A., Back, S., Henderson, M.J., and Harvey, B.K. (2018a). KDEL Receptors Are Differentially Regulated to Maintain the ER Proteome under Calcium Deficiency. Cell Rep 25, 1829-1840 e1826.
SEQUENCE No. (1, 2, 3, etc.); […] (e.g., Cells, Incubation, Reagent, etc.); VALUE and DESCRIPTION.
1; Reagent; 5 uL; 1000 SH-SY5Y cells per wells
3; Compound; 23 nL; Control inhibitor / compound library
5; Reagent; 100 nM; Thapsigargin
7; Reagent; 1 uL; 0.5x coelenterazine
8; Detection; Luminescence; ViewLux imaging system
NOTES (numbers refer to sequence above)
1; SH-SY5Y human neuroblastoma cells stably expressing GLuc-SERCaMP (SH-SY5Y-GLuc-ASARTDL) cells were seeded in 1,536 well white tissue culture treated plates (Corning, Cat# 7464) in DMEM-high glucose-sodium pyruvate (ThermoFisher Scientific, Cat #10569) supplemented with 10% bovine growth serum (Hyclone), 10 U/ml penicillin (Gibco), 10 ug/ml streptomycin (Gibco), and 20 mM HEPES.
2; Assay plates were incubated for 5 hour at 37C in a humidified incubator containing 5% CO2.
3; qHTS libraries (23 nl, final concentrations of 1.53 uM, 7.67 uM, 38.3 uM) or controls (neutral control: DMSO, positive control: dantrolene) were added using a Kalypsis pin-tool Robotic System equipped with 1536 pinheads.
4; Cells were then incubated for 16 hours at 37C, 5% CO2.
5; Thapsigargin was added at 100 nM to deplete ER calcium stores.
6; Cells were incubated for 4 hour (37 °C, 5% CO2)
7; Gaussia luciferase in the medium was measured by adding 1 ul of 0.5x coelenterazine (final concentration 0.07x) prepared in Gaussia Luciferase Glow Assay Buffer (Pierce), without addition of the Cell Lysis Buffer Reagent.
8; Luminescence was measured using a ViewLux […] CCD imaging system (Perkin Elmer) equipped with clear filters. […] The same controls were also used for the calculation of the Z' factor, a measure of assay quality control, as previously described (Zhang et al., 1999). […]
% is set by controls: 0 for no effect and ±100 for the full control effect.

SMILES	activity change, negative = inhibition	Potency
C[C@@H](CCCCC(=O)Nc1ccc(C(F)(F)F)cc1)NCCc1cnc[nH]1	31.1%	–
CCCC1OC2CC3C4CCC5=CC(=O)C=CC5(C)C4C(O)CC3(C)C2(C(=O)CO)O1 (stereo not given)	-25.6%	–
CC[C@]1(O)C[C@@H]2CN(CCc3c([nH]c4ccccc34)[C@@](C(=O)OC)(c3cc4c(cc3OC)N(C)C3[C@]45CCN4CC=C[C@](CC)(C45)[C@@H](OC(C)=O)[C@]3(O)C(=O)OC)C2)C1 (stereo not given in full)	42.4% [at 21.6 µM]	–
CCCCC/C=C\C/C=C\CCCCCCCCCC(=O)O	-7.65% [at 3.88 µM]	–
CC(O)(C(=O)Nc1ccc(S(=O)(=O)c2ccccc2)cc1)C(F)(F)F (stereo not given)	-24.9%	–
c1ccc(CN2CCC3(CCc4ccccc43)CC2)cc1	–	inactive
CC(C)(C)c1cc(O)c(C(C)(C)C)cc1O	–	inactive
O=C(NCCCCCCNC(=O)ON=C1CCCCC1)ON=C1CCCCC1	–	inactive
Nc1c(S(=O)(=O)O)cc(Nc2ccc(Cl)cc2)c2c1C(=O)c1ccccc1C2=O	21.7%	–
COC(=O)CNC(=O)C(=O)OC	-16.2% [at 3.88 µM]	–
Cc1ccccc1N=C(N)Nc1ccccc1C	–	inactive
c1ncc(CC2CCNCC2)[nH]1	–	inactive
CC(C)c1cnc(NC(=O)Cc2ccccc2)s1	35.2%	–
CS(=O)(=O)c1ccc(-c2cc(Br)sc2-c2ccc(F)cc2)cc1	4.36%	–
COc1cccc2c1C(=O)c1c(O)c3c(c(O)c1C2=O)C[C@@](O)(C(=O)CO)C[C@@H]3O[C@@H]1C[C@H](N)[C@H](O)[C@H](C)O1	99.2%	–
CCCN(C/C=C/I)C1CCc2cccc(O)c2C1 (stereo not given)	-20.4%	–
NC1(C(=O)O)C[C@H](C(=O)O)[C@H](C(=O)O)C1 (stereo not given in full)	–	inactive
O=S(=O)(NCCCCCCc1ccccc1)c1cccc2c(Cl)cccc12	27.9%	–
N[C@@H](CCS(=O)O)C(=O)O	-23.7%	–
COc1ccc2c(c1)CCC1[C@@H]2CCC2(C)[C@@H](NCCCCCCN3C(=O)C=CC3=O)CC[C@@H]12 (stereo not given in full)	2.09%	–

SMILES	activity change, negative = inhibition	Potency
CCCCCCCC/C=C\CCCCCCCC(N)=O	–	inactive
O=C(O)/C=C1\CCCc2ccccc2C1O (stereo not given)	-13.6%	–
O=C(O)COc1ccc(OCCNC[C@@H](O)COc2ccccc2)cc1	-24.4%	–
CCCCCCCCCCCCCCCCOCC(CO)OC (stereo not given)	-17.7% [at 3.88 µM]	–
CC1(C)C(=O)NC2=C1C(=O)C(=O)c1ccccc12	61.3%	–
CCCCCCCC/C=C\CCCCCCCC(=O)OC[C@H](CO)OC(C)=O	-28% [at 3.88 µM]	–
CCCCC/C=C\C/C=C\C/C=C\C/C=C\CCCC(=O)O	40.9% [at 3.88 µM]	–
N[C@@H](CO)C(=O)O	-14.9%	–
N[C@H](CCC(=O)N[C@H](CSN=O)C(=O)NCC(=O)O)C(=O)O	-2.11%	–
COc1cccc(CNc2ccc3nc(-c4ccc(N)cc4)c(OC)n3n2)c1	–	inactive
O=C(Nc1ccc(C(=O)Nc2ccc(C(=O)Nc3ccc(S(=O)(=O)O)c4cc(S(=O)(=O)O)cc(S(=O)(=O)O)c34)cc2)cc1)Nc1ccc(C(=O)Nc2ccc(C(=O)Nc3ccc(S(=O)(=O)O)c4cc(S(=O)(=O)O)cc(S(=O)(=O)O)c34)cc2)cc1	–	inactive
Nc1cc(N2CCCCC2)nc(N)[n+]1OS(=O)(=O)[O-]	–	inactive
CCCCCCCCC#CCC#CCC#CCCCC(=O)O	-14.3% [at 3.88 µM]	–
Cc1c(-c2ccc(Cl)cc2)noc1C1CCN(CCc2ccccc2)CC1	-28%	–
CNC(=O)[C@H]1O[C@@H](n2cnc3c(N)ncnc32)[C@H](O)[C@@H]1O	-32.2%	–
N[C@@H](C(=O)O)c1ccc(P(=O)(O)O)cc1	-9.42%	–
CC(N)(COP(=O)(O)O)C(=O)O (stereo not given)	-17.2%	–
CCCCC/C=C\C/C=C\C/C=C\C/C=C\CCCC(=O)O[C@@H](CO)COC(=O)CCCCCCCCCCCCCCCCC	-0.0647% [at 3.88 µM]	–
COc1ccc(CCCOC(Cn2ccnc2)c2ccc(OC)cc2)cc1 (stereo not given)	–	inactive
C=C[C@H](N)CCC(=O)O	6.15%	–

— PubChem BioAssay (NCATS)
